Assay results as given in PubChem BioAssay AID504332 (National Center for Advancing Translational Sciences (NCATS), 2011).
About 31,000 (8.9%) of roughly 350,000 compounds were called active. Where a call stands in place of a potency, no number is given. About 15% were inconclusive and are not listed. Only a selection was taken, and actives are over-represented in it overall. Unmarked numbers belong to inactive results. The call rests on the fitted dose curve; in most records, active means well fitted inhibition curve with a large enough effect; inconclusive means small, poorly fitted or top-dose-only effect; inactive means no such curve, though single readings can be large or run the other way.

These compounds were tested against Histone-lysine N-methyltransferase EHMT2 (Homo sapiens) (UniProt Q96KQ7) (assay: qHTS Assay for Inhibitors of Histone Lysine Methyltransferase G9a). Conditions: G9a H3K9 monomethylation, AlphaScreen, 2 h; series mostly up to 59 µM.
Summary of the method: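 Step 1: enzyme (final 20 nM) with compound, 15 min RT. Step 2: substrate peptide 500 nM and SAM 20 uM, 2 h RT. Step 3: anti-H3K9me1 antibody and AlphaScreen beads, 10 min, then plate read.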
Further: nearly all actives have a fitted effect of over 75% in size.
Potency means the concentration at half of the fitted maximal effect.

Sequence of Histone-lysine N-methyltransferase EHMT2 (Homo sapiens) (Q96KQ7 913-1193 limits assumed): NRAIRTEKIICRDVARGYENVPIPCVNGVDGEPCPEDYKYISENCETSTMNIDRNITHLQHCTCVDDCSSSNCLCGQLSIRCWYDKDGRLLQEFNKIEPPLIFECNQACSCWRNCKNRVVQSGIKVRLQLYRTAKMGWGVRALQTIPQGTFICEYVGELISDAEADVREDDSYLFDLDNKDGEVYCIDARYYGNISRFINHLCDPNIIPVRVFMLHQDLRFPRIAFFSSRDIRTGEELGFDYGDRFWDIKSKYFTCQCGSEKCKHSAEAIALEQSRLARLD

Compound	Potency	activity, negative = inhibition
CCn1c(NC(=O)c2ccccc2)c(-c2cccs2)c(=O)c2ccccc21		-9.9% [at 102 µM]
Cc1cccc(C)c1NC(=O)C1(C)c2cccc[n+]2CC(=O)N1Cc1cccs1 (stereo not given)	14.1 µM (active)	
COc1ccc(/C(C)=N\NC(=O)c2ccc(-c3ccccc3)cc2)c(F)c1		40.6% [at 102 µM]
COc1ccc(Nc2cc(=O)n(-c3ccccc3)c3c2c(=O)n(C)c(=O)n3C)cc1		-9.11% [at 102 µM]
C/C(=N\NC(=O)NC1CCCCC1)c1ccc(OC(F)F)cc1OC(F)F		7.82% [at 102 µM]
O=[N+]([O-])c1ccc(N/N=C/c2ccccc2)cc1	inactive	
O=C(NCC(c1cccnc1)N1CCc2ccccc21)c1cccc(C(F)(F)F)c1 (stereo not given)	inactive	
O=C(COc1coc(CN2CCN(c3ccccc3)CC2)cc1=O)Nc1ccccc1F	inactive	
CC(C)c1ccc(NC(=S)NNc2ccc(Cl)c(C(=O)O)c2)cc1	10 µM (active)	
O=C(Nc1ccc(Cl)cn1)Nc1cccs1	56.2 µM (active)	
CC(OC(=O)CNC(=O)c1cccc(F)c1)C(=O)NC1CCCCC1C (stereo not given)	inactive	
COc1ccc(-c2ccc3nnc(SCC(=O)Nc4ccc(NC(C)=O)cc4)n3n2)cc1	inactive	
O=C(NCc1cccs1)c1ccc2c(c1)ncn2C1CCCC1	50.1 µM (active)	
COc1ccc(NC(=O)c2ccc3nc(CCc4ccccc4)oc3c2)c(OC)c1	inactive	
c1coc(-c2nc3nc4ccccc4n3nc2-c2ccco2)c1	10 µM (active)	
Cc1nc2sc(C(c3ccco3)N3CCOCC3)c(O)n2n1 (stereo not given)	11.2 µM (active)	
O=C(Nc1cccc(Cl)c1N1CCOCC1)c1cccnc1	inactive	
N#Cc1c(-c2ccc(Cl)cc2)c2c([nH]c1=S)CCCC2	inactive	
COc1cc(-c2cc3n(C)c(C)c(CCC(=O)Nc4ccc(F)cc4)c(=O)n3n2)cc(OC)c1OC	inactive	
Cc1nnc2sc(-c3ccco3)nn12	inactive	
O=C(Cn1c(=O)n(-c2ccc(F)cc2)c(=O)c2sc3ccccc3c21)NC1CCCC1	inactive	
COc1ccc(/C=C2\SC(=S)N(CCC(=O)Nc3cccc(C(=O)O)c3)C2=O)cc1OC	inactive	
C=C(C)C1CC=C(C)/C(=N\NC(=O)CNc2ccccc2OC)C1 (stereo not given)	35.5 µM (active)	
Nc1ccc(S(=O)(=O)NC(=O)c2ccccc2)cc1	inactive	
CCC(=O)N1CCc2cc(S(=O)(=O)NC(C(=O)NCCc3ccc(C)cc3)C(C)C)ccc21 (stereo not given)	inactive	

Compound	Potency	activity, negative = inhibition
COc1ccc(NC(=O)CS(=O)(=O)c2ccccc2)cc1	inactive	
CCSc1nnc(NC(=O)c2cc(=O)c3cc(C)c(C)cc3o2)s1	inactive	
COc1cc(OC)cc(C(=O)Nc2nnc(SCC(=O)NCC3CCCO3)s2)c1 (stereo not given)	inactive	
Cc1ccc(-c2nn3c(=O)cc(CN4CCN(S(=O)(=O)c5ccc(Cl)cc5)CC4)nc3s2)cc1	inactive	
COc1ccc(-c2ccc(=O)n(CC(=O)Nc3ccc(Br)cc3F)n2)cc1	inactive	
CCN(C(=O)c1cc([N+](=O)[O-])ccc1NCc1cccnc1)c1ccccc1	inactive	
Cc1ccccc1C(=O)NC(=S)Nc1ccc(N2CCN(C(=O)c3ccccc3)CC2)cc1	inactive	
COc1cccc(N(C(=O)c2snc(C(N)=O)c2N)C(C(=O)NCC2CCCO2)c2c[nH]c3ccccc23)c1 (stereo not given)	inactive	
COc1cc(C(=O)Nc2ccc(OCc3cc(=O)n4ccc(C)cc4n3)cc2)cc(OC)c1OC	inactive	
Cc1nn(C)c2c1c(C(F)(F)F)cc(=O)n2C(C)C(=O)NCc1ccc(Cl)cc1 (stereo not given)	inactive	
O=[N+]([O-])c1cc(S(=O)(=O)N2CCCC2)ccc1NN=C1CCCC1	inactive	
Cc1nc2cc3c(cc2s1)OCO3	inactive	
O=C(NCc1ccccc1Cl)c1cccn1-c1nnc(N2CCCCC2)s1	inactive	
COc1cccc(CNC(=O)CCc2nc(-c3ccc(C)cc3)no2)c1	inactive	
CCn1cc(NC(=O)Nc2ccc(OC)c(OC)c2)c(C(N)=O)n1	25.1 µM (active)	
Cc1ccccc1CCNC(=O)C1CCN(c2nc3ccccc3nc2C(F)(F)F)CC1	inactive	
NC(=O)C(=O)N/N=C/c1ccc([N+](=O)[O-])o1	inactive	
COc1ccccc1Oc1nc(-c2cccnc2)nc2ccccc12	inactive	
C=C(C)COc1ccc(-c2ncncc2-c2ccc(OC)cc2)c(O)c1	inactive	
COC(=O)c1ccc(CNC(=O)c2ccc3oc(C(C)C)nc3c2)cc1	inactive	
COc1cc(OC)cc(-c2c(-c3cccs3)c3cc(-c4ccc(OC)nc4)ccc3n2C)c1		0.323% [at 0.501 µM]
Cc1[nH]n(C(N)=S)c(=O)c1N=Nc1ccc(Cl)cc1Cl	44.7 µM (active)	
CC(C)C(=O)Nc1c(O)c2ccccc2[nH]c1=O	inactive	
Cn1c(CCC(=O)Nc2ccccc2F)nnc1SCC(=O)Nc1ccccc1Cl		1.22% [at 102 µM]
Cc1ccc(NC(=S)N2CCN(c3ncccn3)CC2)cc1C	inactive	

Compound	Potency	activity, negative = inhibition
COc1ccccc1NC(=O)c1cc(N2C(=O)C3C4CCC(C4)C3C2=O)ccc1Cl (stereo not given)	inactive	
O=C(CSc1nnc(-c2ccco2)n1CC1CCCO1)c1ccccc1 (stereo not given)	50.1 µM (active)	
CCc1cccc2c(C=C(C#N)C#N)cn(CC(=O)N3CCCCC3)c12	44.7 µM (active)	
Cc1cc(C2=NNC(=Nc3ccc(S(=O)(=O)N4CCOCC4)cc3)SC2)c(C)n1CC1CCCO1 (stereo not given)	7.94 µM (active)	
COc1ccc(S(=O)(=O)Nc2ccc(O)c(Sc3nc4ccccc4s3)c2)cc1	4.47 µM (active)	
Cc1nnc(NC(=O)CSc2nc3c([nH]c4ccccc43)c(=O)n2-c2cccc(Cl)c2)s1	inactive	
CCC(=O)Nc1ccc(S(=O)(=O)Nc2c(NC)c3ccccc3oc2=O)cc1	inactive	
CC(C)NC(=O)c1nn(-c2ccccc2F)nc1CO	inactive	
Cc1ccc(Cc2nnc(SCC(=O)Nc3ccc(C)cc3C)[nH]c2=O)cc1	inactive	
COc1ccc(S(=O)(=O)c2cn(C)c3cc(N4CCCCC4)c(F)cc3c2=O)cc1	inactive	
Cc1ccc(-n2ncc3c(NCCCn4ccnc4)ncnc32)cc1Cl	inactive	
COc1cccc(NC(=O)CCNS(=O)(=O)c2ccc3c(c2)oc(=O)n3C)c1		1.31% [at 0.0925 µM]
COc1cc(C(=O)NCC(c2ccc(Cl)cc2)N2CCOCC2)cc(OC)c1OC (stereo not given)	inactive	
Cc1ccc(NC(=O)Cc2nc(COC(=O)C(C)NS(=O)(=O)c3ccc(C)cc3)cs2)cc1 (stereo not given)		-6.75% [at 12.7 µM]
COc1ccc(CNc2nc(-c3ccc(Cl)cc3)cc(C(F)(F)F)n2)cc1	inactive	
O=[N+]([O-])c1cccc(S(=O)(=O)N2CCCCCC2)c1	inactive	
COc1ccc(Cn2c(=S)[nH]c3cc(C(=O)N4CCCCC4)ccc3c2=O)cc1		22.6% [at 102 µM]
Cc1ccc([N+](=O)[O-])c(OCCCNCC(C)O)c1 (stereo not given)	12.6 µM (active)	
Cc1ccc2nc(SCC(=O)N3CC(C)OC(C)C3)nc(=O)n2c1 (stereo not given)	inactive	
Cc1noc(/C=C/N(C)C)c1S(=O)(=O)N1CCCC(C(=O)Nc2cccc(F)c2)C1 (stereo not given)	inactive	
C=CCNC(=S)NNC(=O)c1ccc(Br)o1	inactive	
O=C(Nc1cccc([N+](=O)[O-])c1)N1CCc2ccccc2C1	inactive	
COc1ccc(C(=O)/C=C/c2ccc(OC3CSC3)cc2)cc1	inactive	
Cc1cc(C)cc(NC(=O)COc2coc(CN3CCN(c4ccccc4)CC3)cc2=O)c1	inactive	
CC1CN(C(=O)N2CCC(C(=O)NCc3ccco3)CC2)c2cc(Cl)ccc2O1 (stereo not given)	inactive	

Compound	Potency	activity, negative = inhibition
CN(C)CC(C)(C)CNC(=O)c1cc(Br)cc(Br)c1O	inactive	
COc1ccc(NC(=O)CSc2ncnc3[nH]ncc23)cc1		6.21% [at 102 µM]
CCCCn1c(CNC(=O)C23CC4CC(CC(C4)C2)C3)nnc1SCC(=O)Nc1ccc(C)cc1	inactive	
Cc1cccc(-n2c(Cc3cc(=O)[nH]c(=O)[nH]3)nnc2SCC(=O)Nc2cccc(C(F)(F)F)c2)c1	inactive	
CCOC(=O)c1c(C)oc2nc(C)nc(N3CCN(c4ccc(OC)cc4)CC3)c12	12.6 µM (active)	
CCOc1ccc(S(=O)(=O)Nc2ccc(OC)nc2)cc1	inactive	
COc1ccc(C(=O)N(Cc2ccc(N(C)C)cc2)C2CCS(=O)(=O)C2)cc1 (stereo not given)		-2.24% [at 102 µM]
S=C(NCCc1ccccc1)NCC1CCCO1 (stereo not given)	inactive	
O=C(c1ccc(-n2cnnn2)cc1)N1CCN(C(c2ccccc2)c2ccccc2)CC1	inactive	
Cc1cnc(C(=O)N2CCCC(C(=O)c3ccc(C(F)(F)F)cc3)C2)cn1 (stereo not given)	22.4 µM (active)	
O=C(NCCCc1ccccc1)c1cc(COc2c(F)cccc2F)on1	inactive	
CN(C)C(=O)c1ccc(NC(=O)COC(=O)c2cc3c(s2)CCCCC3)cc1	3.55 µM (active)	
CNC(=O)CN1C(=O)c2cccnc2Sc2ccccc21	inactive	
CCc1nc(Nc2ccc(NC(C)=O)cc2)c2oc3ccccc3c2n1	50.1 µM (active)	
CCCCOc1ccc(C(C)(O)CCN2CCOCC2)cc1 (stereo not given)		-4.38% [at 102 µM]
CC(=O)Nc1cccc(/C(C)=N/NC(=O)c2ccccc2Cl)c1	inactive	
CCCN1CCN(CCCNC(=O)Cn2nc(CC)n3c(cc4occc43)c2=O)CC1	inactive	
CCN(CC)S(=O)(=O)c1cc([N+](=O)[O-])ccc1N=Nc1c(O)n(C)c2ccccc12	inactive	
Cc1nc2ccccc2n1CC(=O)N/N=C/c1cccnc1	inactive	
CCOC(=O)CC1(NC(=O)c2cc(COc3cncc(Cl)c3)on2)CCCCC1	inactive	
COc1cccc(N2CCN(S(=O)(=O)c3cc(Br)cc4c3N(C(=O)C3CC3)CC4)CC2)c1	7.94 µM (active)	
CCc1nnc(NC(=O)C2CC(=O)N(c3ccc4c(c3)OCCO4)C2)s1 (stereo not given)	10 µM (active)	
O=C(c1ccncc1)N1CCN(c2ccc3ccccc3n2)CC1		25% [at 12.7 µM]
COc1ccccc1NC(=O)CSc1oc(-c2ccco2)nc1S(=O)(=O)c1ccc(Br)cc1	inactive	
O=C(CN1CCSCC1)N/N=C/c1ccc(F)cc1	8.91 µM (active)	
